Bioassay records deposited in PubChem BioAssay by several laboratories.
Sampled rows, rich in hits. Any-hit rate of the full collection: about 4.9%.
Beta cell apopt: beta cell apoptosis inhibition; INS-1E cytokine-induced death, ATP luminescence, 48 h; percent of positive-control rescue, neutral wells zero; protection from apoptosis, % (no concentration beside the values); 0.8% of 300,000 active; AID 435005;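 active = Every replicate reaches about 75%, or at least half do and their mean reaches it too, limit read from the data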;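 also: higher means more ATP so stronger rescue from cytokine killing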
PP5 inh: blocks human protein phosphatase 5 activity; inhibition, % at 6.7 µM; P53041; 0.18% of 320,000 active; purified PP5c, OMFP substrate fluorescence; AID 1987;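 active = inhibition above the campaign's mean inhibition across all tested compounds plus 3 SD, cut at about 9.5% in these data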
CSC inhib: blocks cancer stem cells; 1.1% of 300,000 active; cancer stem cell-like cells viability, luminescence; inhibition, % at 7.5 µM; in the data active = inhibition above about 75%; tested in HMLE shEcad cells
PP1 inh: blocks human PP1-alpha phosphatase, a PP5 counter-screen; P62136; purified PP1alpha, OMFP fluorescence; inhibition, % at 6.7 µM; 0.9% of 320,000 active; AID 2235;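 active = inhibition above the mean inhibition of all tested compounds plus 3 SD, computed separately for each screening campaign, cut at about 15% in these data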
Target sequence (P62136 whole entry, looked up): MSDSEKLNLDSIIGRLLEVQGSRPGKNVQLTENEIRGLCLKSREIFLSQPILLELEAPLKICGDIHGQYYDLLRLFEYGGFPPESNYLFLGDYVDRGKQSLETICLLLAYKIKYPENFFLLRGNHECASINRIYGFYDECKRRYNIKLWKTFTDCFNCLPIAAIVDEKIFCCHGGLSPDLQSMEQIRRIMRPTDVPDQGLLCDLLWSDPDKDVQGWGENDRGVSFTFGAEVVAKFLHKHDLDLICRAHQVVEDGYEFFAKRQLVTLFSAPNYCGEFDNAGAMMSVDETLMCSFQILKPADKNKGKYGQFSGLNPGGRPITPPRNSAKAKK
Mdm2 MdmX PPI: inhibitors of human Mdm2/MdmX interaction. 3% of 330,000 active. AID 485346. SaOS-2 split-luciferase Mdm2/MdmX complementation, luminescence. inhibition, % at 8 µM. O15151+Q00987;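 active = inhibition of at least 50% at 8 µM in the primary screen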
Calb FLC: affects C. albicans growth with fluconazole; AID 1979; C. albicans CaCi-2 (fluconazole-resistant clinical isolate) + fluconazole, Alamar Blue growth, 48 h; growth inhibition, % (concentration not given with the values); 0.57% of 300,000 active;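 active = growth inhibition above about 58% in most replicates, limit read from the data, passing the limit was not always enough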;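 also: all wells also contain fluconazole at 8 µg/ml as a sub-toxic cotreatment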
Hits are given with their value; i = inactive; nt = no result given.

SMILES | Beta cell apopt | PP5 inh | CSC inhib | PP1 inh | Mdm2 MdmX PPI | Calb FLC
O=C(CNS(=O)(=O)c1ccc(Br)s1)NCC1COc2ccccc2O1 (configuration not stated) | i | i | i | i | i | 88.0
CCOC(=O)c1cccc(NC(=O)/C(=C\c2ccccc2)NC(=O)c2ccccc2Cl)c1 | i | i | i | 17 | i | i
Cc1ccc(NC(=O)CSc2nnc(-c3cccnc3)n2CCN2CCCCC2)cc1 | i | i | i | i | i | i
COc1ccc(Br)cc1/C=C/C(=O)Nc1ccc(C)cc1 | i | i | i | i | i | i
COc1cc(NC(=O)Nc2ccc3c(c2)OCO3)cc(OC)c1OC | i | i | i | i | i | i
CN1/C(=C\C(=S)NC(=O)c2cccc(Br)c2)C(C)(C)c2ccccc21 | 116 | i | i | i | i | i
Cc1nnc(SCC(=O)NC2CCCCC2)s1 | i | i | i | i | i | i
CCCCN(CCCC)c1ccc(C(=O)c2ccccc2C(=O)O)c(O)c1 | i | i | i | 17 | i | i
CC(=O)Nc1cccc(/C(C)=N/NC(=O)c2ccc3c(c2)OCO3)c1 | i | i | i | i | i | i
CCOc1cccc(CN(C)CC2CCCN(CCc3ccc(Cl)cc3)C2)c1O (configuration not stated) | nt | i | i | i | i | i
CCNc1nc(N2CCCC2)nc(N2CCCC2)n1 | i | i | i | i | i | i
Cc1ccc(S(=O)(=O)NNC(=O)Nc2ccc(C)c(C)c2)c(C)c1 | i | i | i | i | i | i
Cc1cccc(NC(=O)CSc2cccc3cccnc23)c1C | i | i | i | i | i | i
CC(C)(C)c1ccc(C(=O)NNc2ccc(F)cc2F)cc1 | i | i | i | i | i | 87
Brc1ccc(/C=N/Nc2ccccc2)cc1 | i | i | 79 | i | i | i
COC(=O)C1CCN(c2ccc(Cl)nn2)CC1 | i | i | i | i | i | i
N#Cc1ccccc1S(=O)(=O)N1CCN(CC(=O)NC(=O)NC2CCCCC2)CC1 | i | i | i | i | i | i
COc1ccc(NC(=O)C2CCN(S(=O)(=O)c3ccc4c(c3)NC(=O)C(C)S4)CC2)cc1 (configuration not stated) | i | i | i | i | i | i
Cc1ccc(S(=O)(=O)/N=C2\C(=O)c3ccccc3C([O-])=C2n2cc[n+](CCC(C)C)c2)cc1 | 90 | i | i | i | i | i
CCCc1[nH]n(-c2nc3ccccc3s2)c(=O)c1C=NCCCOC | i | i | i | i | i | i
c1ccc(Oc2nnc(-c3cccs3)c3ccccc23)cc1 | i | i | i | 16 | i | i
COc1cc(NC(=O)CCCNC(=O)Cn2cnc3sc(C)c(C)c3c2=O)cc(OC)c1OC | nt | i | i | i | i | i
CCC(CO)[n+]1c(C)cc(/C=C2\Sc3ccccc3N2Cc2ccccc2)cc1C (configuration not stated) | 105 | i | i | i | nt | nt
O=C(NCc1ccccn1)C(=O)Nc1nc(C23CC4CC(CC(C4)C2)C3)cs1 | i | i | i | i | i | i
Cc1ccc(C(=O)C2=C(O)C(=O)N(Cc3cccnc3)C2c2ccc(Cl)cc2)o1 (configuration not stated) | i | i | i | 16 | i | i
SMILES | Beta cell apopt | PP5 inh | CSC inhib | PP1 inh | Mdm2 MdmX PPI | Calb FLC
CSc1ccc(CN2CCN(C3CCCC3)C(CCO)C2)cc1 (configuration not stated) | i | i | i | i | i | i
Cc1ccn2c(NC3CCCCC3)c(-c3cccc(-c4cccc(Cl)c4)c3)nc2c1 | i | i | 102.4 | 17.1 | i | i
O=C(C[n+]1ccc2ccccc2c1)c1cccc2ccccc12 | i | i | i | i | i | i
O=C(/C=C/c1ccco1)NC(=S)Nc1ccccc1N1CCCC1 | i | i | i | i | i | i
Cc1ccnc(Sc2ccc([N+](=O)[O-])cc2[N+](=O)[O-])n1 | i | i | i | i | i | 98
Fc1cccc(-c2cc3nc4c(c(NCc5ccco5)n3n2)CCCC4)c1 | i | i | 93.3 | i | i | i
CC(C)c1ccc(/C=N/NC(=O)c2cccc(Cl)c2)cc1 | i | i | 91 | i | nt | i
O=C1CC(c2cccc([N+](=O)[O-])c2)c2cc3c(cc2N1)CCC3 (configuration not stated) | i | i | i | i | i | i
